Records with an inconclusive call do not appear. Activity calls are given as the source filed them. Rule for the calls, unless noted: active = hit-call score of the fitted dose curve at least 0.9, where 1 is the maximum; inactive = score below 0.9.
Key:
[1] = read-out: Intercellular Adhesion Molecule 1 (ICAM1), ICAM1 (gene 3383); experiment: BSK_3C_ICAM1: BioMAP Diversity Plus: 3C Assay for Intercellular Adhesion Molecule 1 (ICAM1) Biomarker Activity (AID 2283003); conditions: primary human endothelial cells (HUVEC); actives raise or lower the signal
Procedure, shortened: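 ELISA read-out of ICAM-1; HUVEC (primary human), 3C system, 24 h post-dosing; bidirectional fit vs DMSO baseline.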

[2] = target: human Retinoic Acid Receptor beta (RARb), RARB (gene 5915) (UniProt P10826); experiment: ATG_RARb_TRANS: Attagene TRANS-FACTORIAL HepG2 Assay for human Retinoic Acid Receptor beta (AID 2283004; active = hit-call score of the fitted dose curve at least 0.9, where 1 is the maximum)
human Retinoic Acid Receptor beta (RARb), RARB (gene 5915), sequence (P10826 whole entry, looked up, the tested form may be a part): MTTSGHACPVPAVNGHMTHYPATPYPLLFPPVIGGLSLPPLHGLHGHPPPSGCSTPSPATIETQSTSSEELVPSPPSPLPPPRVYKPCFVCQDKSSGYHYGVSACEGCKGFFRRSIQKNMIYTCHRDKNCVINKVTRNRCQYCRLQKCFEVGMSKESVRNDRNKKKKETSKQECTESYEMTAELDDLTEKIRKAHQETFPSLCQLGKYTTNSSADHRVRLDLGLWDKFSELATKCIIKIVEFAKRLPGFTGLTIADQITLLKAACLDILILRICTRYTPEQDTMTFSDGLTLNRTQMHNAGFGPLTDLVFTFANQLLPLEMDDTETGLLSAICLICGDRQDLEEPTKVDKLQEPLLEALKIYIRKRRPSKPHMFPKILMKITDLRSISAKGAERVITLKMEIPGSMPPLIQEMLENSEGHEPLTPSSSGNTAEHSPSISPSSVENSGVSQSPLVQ
Procedure, shortened: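 Readout is reporter mRNA induction: RNA reverse-transcribed, PCR-amplified, FAM-labelled, HpaI-cut and resolved by capillary electrophoresis. Transiently transfected HepG2 cells carrying exogenous NR–Gal4 chimeras were dosed for 24 h; activity fitted upward relative to DMSO.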

[3] = target: Retinoic acid receptor alpha (Homo sapiens) (UniProt P10276); experiment: ATG_RARa_TRANS: Attagene TRANS-FACTORIAL HepG2 Assay for human Retinoic Acid Receptor alpha (RARa) (AID 2283005; active = hit-call score of the fitted dose curve at least 0.9, where 1 is the maximum)
Retinoic acid receptor alpha (Homo sapiens), sequence (P10276 whole entry, looked up, the tested form may be a part): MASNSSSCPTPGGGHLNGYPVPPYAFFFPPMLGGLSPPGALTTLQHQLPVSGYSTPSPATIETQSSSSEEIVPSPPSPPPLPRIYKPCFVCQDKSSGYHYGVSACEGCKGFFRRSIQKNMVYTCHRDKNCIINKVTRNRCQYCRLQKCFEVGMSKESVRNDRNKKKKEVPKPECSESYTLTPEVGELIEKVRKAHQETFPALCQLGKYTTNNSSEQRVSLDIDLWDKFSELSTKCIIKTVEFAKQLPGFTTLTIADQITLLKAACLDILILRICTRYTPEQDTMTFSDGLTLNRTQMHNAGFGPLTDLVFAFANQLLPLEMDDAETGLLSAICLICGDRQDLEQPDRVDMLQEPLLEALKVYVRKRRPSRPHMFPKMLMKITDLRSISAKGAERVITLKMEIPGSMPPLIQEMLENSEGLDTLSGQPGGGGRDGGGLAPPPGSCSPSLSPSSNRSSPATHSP
Procedure, shortened: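 HepG2 transiently transfected with multiplex GAL4-UAS reporter units including a human RARa–GAL4 chimera; 24 h compound exposure. Reporter mRNA quantified by RT-PCR, 6-FAM labeling and capillary electrophoresis; gain of signal versus DMSO.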

[4] = BSK_3C_Proliferation: Cell Proliferation Assessment in the BioMAP Diversity Plus: 3C Assay (AID 2283006); conditions: primary human endothelial cells (HUVEC);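 for AC50: potency may reflect either rise or fall in cell number versus DMSO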
Procedure, shortened: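 HUVEC, sub-confluent; 48 h chemical exposure; 10% TCA fix, 0.1% SRB stain, A560 total protein. Gain or loss of signal fitted both directions vs DMSO control.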

[5] = target: Nuclear receptor subfamily 1 group I member 2 (Homo sapiens) (UniProt O75469); experiment: ATG_PXR_TRANS: Attagene TRANS-FACTORIAL HepG2 Assay for human Pregnane X Receptor (PXR) (AID 2283008; active = hit-call score of the fitted dose curve at least 0.9, where 1 is the maximum)
Nuclear receptor subfamily 1 group I member 2 (Homo sapiens), sequence (O75469 whole entry, looked up, the tested form may be a part): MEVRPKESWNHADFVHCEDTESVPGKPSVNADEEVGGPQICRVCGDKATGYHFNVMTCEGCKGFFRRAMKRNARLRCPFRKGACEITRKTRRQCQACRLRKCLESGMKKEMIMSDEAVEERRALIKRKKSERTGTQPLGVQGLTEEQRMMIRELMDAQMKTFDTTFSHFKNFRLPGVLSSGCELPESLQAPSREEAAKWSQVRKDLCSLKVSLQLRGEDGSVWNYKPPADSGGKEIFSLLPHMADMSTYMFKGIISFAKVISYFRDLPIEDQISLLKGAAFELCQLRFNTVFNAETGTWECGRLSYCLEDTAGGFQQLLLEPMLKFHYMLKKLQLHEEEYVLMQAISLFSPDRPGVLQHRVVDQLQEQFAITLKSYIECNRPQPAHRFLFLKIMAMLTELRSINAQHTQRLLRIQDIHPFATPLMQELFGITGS
Procedure, shortened: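 Multiplexed TRANS reporter panel in HepG2; this component tracks PXR-Gal4-driven reporter mRNA after 24 h dosing, measured by RT-PCR with capillary electrophoresis fluorescence, fitted against DMSO.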

[6] = target: human Retinoic Acid Receptor gamma (RARg), RARG (gene 5916) (UniProt P13631); experiment: ATG_RARg_TRANS: Attagene TRANS-FACTORIAL HepG2 Assay for human Retinoic Acid Receptor gamma (RARg) (AID 2283009; active = hit-call score of the fitted dose curve at least 0.9, where 1 is the maximum)
human Retinoic Acid Receptor gamma (RARg), RARG (gene 5916), sequence (P13631 whole entry, looked up, the tested form may be a part): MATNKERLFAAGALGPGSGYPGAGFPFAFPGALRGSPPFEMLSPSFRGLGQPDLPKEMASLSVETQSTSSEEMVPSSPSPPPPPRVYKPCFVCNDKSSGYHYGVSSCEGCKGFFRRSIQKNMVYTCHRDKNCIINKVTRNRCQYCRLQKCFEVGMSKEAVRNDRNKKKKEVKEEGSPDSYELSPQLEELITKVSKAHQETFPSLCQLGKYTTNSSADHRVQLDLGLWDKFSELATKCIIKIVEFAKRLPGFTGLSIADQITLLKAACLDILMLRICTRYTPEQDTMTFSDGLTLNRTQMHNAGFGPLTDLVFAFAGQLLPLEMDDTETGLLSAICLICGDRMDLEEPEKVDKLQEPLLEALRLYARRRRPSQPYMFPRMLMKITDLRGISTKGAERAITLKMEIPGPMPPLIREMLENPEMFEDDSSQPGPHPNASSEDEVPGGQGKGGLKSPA
Procedure, shortened: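 Readout: reporter transcript levels via RT-PCR, 6-FAM primer-extension labelling, HpaI digestion and capillary electrophoresis. Cells: HepG2 carrying transfected RARg-GAL4 chimera plus UAS reporter set. Dosing 24 h; DMSO negative control.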

[7] = target: human RAR-related Orphan Receptor beta (RORb), RORB (gene 6096) (UniProt Q92753); experiment: ATG_RORb_TRANS: Attagene TRANS-FACTORIAL HepG2 Assay for human RAR-related Orphan Receptor beta (RORb) (AID 2283010; active = hit-call score of the fitted dose curve at least 0.9, where 1 is the maximum)
Procedure, shortened: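 HepG2, transient MRTU transfection (GAL4-UAS reporters, exogenous NR-Gal4 chimeras); 24 h compound exposure; total RNA → RT-PCR → 6-FAM primer extension → HpaI digest → CE fluorescence. Positive direction vs DMSO baseline.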

[8] = target: human RAR-related Orphan Receptor gamma (RORg), RORC (gene 6097) (UniProt P51449); experiment: ATG_RORg_TRANS: Attagene TRANS-FACTORIAL HepG2 Assay for human RAR-related Orphan Receptor gamma (RORg) (AID 2283011; active = hit-call score of the fitted dose curve at least 0.9, where 1 is the maximum)
human RAR-related Orphan Receptor gamma (RORg), RORC (gene 6097), sequence (P51449 whole entry, looked up, the tested form may be a part): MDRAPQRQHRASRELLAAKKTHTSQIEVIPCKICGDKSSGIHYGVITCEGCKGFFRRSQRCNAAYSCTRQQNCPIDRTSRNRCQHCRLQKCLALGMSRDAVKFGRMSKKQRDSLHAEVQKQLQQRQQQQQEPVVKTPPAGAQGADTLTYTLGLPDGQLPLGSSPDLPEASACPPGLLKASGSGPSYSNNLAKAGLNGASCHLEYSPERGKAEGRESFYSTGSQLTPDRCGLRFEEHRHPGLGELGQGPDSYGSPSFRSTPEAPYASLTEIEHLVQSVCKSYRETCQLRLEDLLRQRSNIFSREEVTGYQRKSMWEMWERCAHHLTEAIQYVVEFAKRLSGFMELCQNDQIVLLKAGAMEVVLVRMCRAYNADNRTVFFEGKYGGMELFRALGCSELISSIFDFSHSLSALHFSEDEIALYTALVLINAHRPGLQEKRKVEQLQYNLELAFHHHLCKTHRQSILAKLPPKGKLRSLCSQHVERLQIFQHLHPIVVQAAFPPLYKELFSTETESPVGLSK
Procedure, shortened: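 Transient MRTU transfection of HepG2 (TRANS format, exogenous NR-Gal4 chimera). 24 h dosing. Total RNA → oligo(dT) RT → PCR → 6-FAM labelling → HpaI cut → CE. Gain vs DMSO.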

[9] = target: Retinoic acid receptor RXR-alpha (Homo sapiens) (UniProt P19793); experiment: ATG_RXRa_TRANS: Attagene TRANS-FACTORIAL HepG2 Assay for human Retinoid X Receptor alpha (RXRa) (AID 2283012; active = hit-call score of the fitted dose curve at least 0.9, where 1 is the maximum)
Retinoic acid receptor RXR-alpha (Homo sapiens), sequence (P19793 whole entry, looked up, the tested form may be a part): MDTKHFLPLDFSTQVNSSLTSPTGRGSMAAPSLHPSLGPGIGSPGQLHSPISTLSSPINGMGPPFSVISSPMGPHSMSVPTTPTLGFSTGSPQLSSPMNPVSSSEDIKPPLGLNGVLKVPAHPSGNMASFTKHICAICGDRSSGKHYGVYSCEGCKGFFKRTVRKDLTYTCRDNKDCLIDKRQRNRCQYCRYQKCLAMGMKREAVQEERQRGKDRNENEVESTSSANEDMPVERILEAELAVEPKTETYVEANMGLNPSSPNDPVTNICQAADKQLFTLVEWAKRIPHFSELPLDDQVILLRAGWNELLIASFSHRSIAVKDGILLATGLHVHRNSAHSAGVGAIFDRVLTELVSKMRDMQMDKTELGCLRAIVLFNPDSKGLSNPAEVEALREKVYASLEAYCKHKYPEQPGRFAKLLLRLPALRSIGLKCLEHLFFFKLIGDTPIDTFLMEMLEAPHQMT
Procedure, shortened: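 Read-out: fluorescent reporter-transcript fragments quantified by capillary electrophoresis after RT-PCR. Transiently transfected HepG2 cells carrying GAL4-UAS reporters and NR-GAL4 chimeras were exposed to chemical for 24 h; activity scored as increase over DMSO.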

[10] = target: human Thyroid Receptor alpha (THRa1), THRA (gene 7067) (UniProt P10827); experiment: ATG_THRa1_TRANS: Attagene TRANS-FACTORIAL HepG2 Assay for human Thyroid Receptor alpha (THRa1) (AID 2283014; active = hit-call score of the fitted dose curve at least 0.9, where 1 is the maximum)
human Thyroid Receptor alpha (THRa1), THRA (gene 7067), sequence (P10827 whole entry, looked up, the tested form may be a part): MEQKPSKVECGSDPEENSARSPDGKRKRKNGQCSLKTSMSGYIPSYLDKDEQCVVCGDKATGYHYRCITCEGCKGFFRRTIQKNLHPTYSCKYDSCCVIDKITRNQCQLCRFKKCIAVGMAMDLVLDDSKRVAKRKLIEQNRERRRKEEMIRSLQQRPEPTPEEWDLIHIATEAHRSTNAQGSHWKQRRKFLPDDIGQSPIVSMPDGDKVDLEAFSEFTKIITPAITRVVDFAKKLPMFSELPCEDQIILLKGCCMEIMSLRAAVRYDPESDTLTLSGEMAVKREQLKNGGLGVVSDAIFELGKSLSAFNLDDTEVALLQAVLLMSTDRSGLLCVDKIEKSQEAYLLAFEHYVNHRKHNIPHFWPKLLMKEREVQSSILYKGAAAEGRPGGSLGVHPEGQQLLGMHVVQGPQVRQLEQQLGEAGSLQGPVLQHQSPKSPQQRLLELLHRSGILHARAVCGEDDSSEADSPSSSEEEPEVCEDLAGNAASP
Procedure, shortened: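 Transient HepG2 transfection, NR-Gal4 chimera driving GAL4-UAS reporters; 24 h compound exposure; total RNA, oligo(dT) RT, PCR, fluorescent primer extension, capillary electrophoresis. Upward direction vs DMSO control.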

[11] = read-out: E-selectin (Homo sapiens) (UniProt P16581); experiment: BSK_3C_Eselectin: BioMAP Diversity Plus: 3C Assay for Eselectin Biomarker Activity (AID 2283015); conditions: primary human endothelial cells (HUVEC); actives raise or lower the signal;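 note: cell surface E-selectin protein quantified by ELISA 24 h after dosing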
Procedure, shortened: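 HUVEC, 3C stimulation; compound exposure 24 h; E-selectin by ELISA; gain- or loss-of-signal fitted bidirectionally vs DMSO baseline.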

[12] = read-out: Interleukin-1 alpha (IL1a), IL1A (gene 3552); experiment: BSK_BE3C_IL1a: BioMAP Diversity Plus: BE3C Assay for Interleukin-1 alpha (IL1a) Biomarker Activity (AID 2283016); conditions: primary human bronchial epithelial cells; actives raise or lower the signal
Procedure, shortened: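 ELISA read-out of IL-1a from human lung bronchial epithelial primary cells, 24 h post-dose. Gain or loss of signal fitted relative to DMSO negative control.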

[13] = read-out: Monocyte Chemoattractant Protein-1 (MCP1), CCL2 (gene 6347); experiment: BSK_4H_MCP1: BioMAP Diversity Plus: 4H Assay for Monocyte Chemoattractant Protein-1 (MCP1) Biomarker Activity (AID 2283018); conditions: primary human endothelial cells (HUVEC); actives raise or lower the signal
Procedure, shortened: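 HUVEC primary cells, 24 h post-dose, MCP-1 by ELISA. Gain or loss of signal fitted bidirectionally vs DMSO baseline. Cytotoxicity: SRB stain (0.1% after 10% TCA fixation), read 560 nm, parallel cultures.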

[14] = read-out: Human Leukocyte Antigen - DR isotype (HLADR), HLA-DRA (gene 3122); experiment: BSK_3C_HLADR: BioMAP Diversity Plus: 3C Assay for Human Leukocyte Antigen - DR isotype (HLADR) Biomarker Activity (AID 2283019); conditions: primary human endothelial cells (HUVEC); actives raise or lower the signal;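 note: ELISA of cell-surface HLA-DR on HUVEC 24 h after dosing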
Procedure, shortened: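 HUVEC, 3C stimulation, 24 h post-dose; HLA-DR by ELISA; bidirectional curve fit vs DMSO baseline; gain or loss of signal scored.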

[15] = read-out: Interleukin-8 (IL8), CXCL8 (gene 3576); experiment: BSK_3C_IL8: BioMAP Diversity Plus: 3C Assay for Interleukin-8 (IL8) Biomarker Activity (AID 2283020); conditions: primary human endothelial cells (HUVEC); actives raise or lower the signal
Procedure, shortened: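 HUVEC, 3C stimulation; 24 h compound exposure; IL-8 read by ELISA; gain or loss of signal fitted relative to DMSO control.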

[16] = read-out: Monokine induced gamma interferon (MIG), CXCL9 (gene 4283); experiment: BSK_3C_MIG: BioMAP Diversity Plus: 3C Assay for Monokine induced gamma interferon (MIG) Biomarker Activity (AID 2283021); conditions: primary human endothelial cells (HUVEC); actives raise or lower the signal
Procedure, shortened: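 HUVEC, 3C system; 24 h chemical exposure; MIG by ELISA; bidirectional fit vs DMSO baseline.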

[17] = target: human Vitamin D Receptor (VDR), VDR (gene 7421) (UniProt P11473); experiment: ATG_VDR_TRANS: Attagene TRANS-FACTORIAL HepG2 Assay for human Vitamin D Receptor (VDR) (AID 2283022; active = hit-call score of the fitted dose curve at least 0.9, where 1 is the maximum)
Procedure, shortened: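 RT-PCR/capillary electrophoresis read-out of reporter mRNA induction in transiently transfected HepG2; 24 h dosing; chimeric NR-Gal4 (TRANS format); gain-of-signal fit against DMSO baseline.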

[18] = target: Peroxisome proliferator-activated receptor gamma (Homo sapiens) (UniProt P37231); experiment: ATG_PPARg_TRANS: Attagene TRANS-FACTORIAL HepG2 Assay for human Peroxisome Proliferator-activated Receptor-gamma (PPARg) (AID 2283007; active = hit-call score of the fitted dose curve at least 0.9, where 1 is the maximum)
Peroxisome proliferator-activated receptor gamma (Homo sapiens), sequence (P37231 whole entry, looked up, the tested form may be a part): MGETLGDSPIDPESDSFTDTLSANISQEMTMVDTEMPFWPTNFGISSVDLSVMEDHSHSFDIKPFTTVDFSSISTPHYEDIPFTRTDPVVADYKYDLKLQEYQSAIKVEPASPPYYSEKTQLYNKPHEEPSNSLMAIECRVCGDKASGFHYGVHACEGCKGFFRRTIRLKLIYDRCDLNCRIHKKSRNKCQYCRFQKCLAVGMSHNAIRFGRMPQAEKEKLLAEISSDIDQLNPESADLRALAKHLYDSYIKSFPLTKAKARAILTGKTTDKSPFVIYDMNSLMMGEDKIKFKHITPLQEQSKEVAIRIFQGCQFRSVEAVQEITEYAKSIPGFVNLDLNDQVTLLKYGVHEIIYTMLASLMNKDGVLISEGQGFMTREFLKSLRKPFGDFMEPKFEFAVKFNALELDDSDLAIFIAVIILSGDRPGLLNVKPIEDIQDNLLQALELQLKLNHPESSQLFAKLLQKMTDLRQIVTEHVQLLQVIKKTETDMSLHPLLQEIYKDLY
Procedure, shortened: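 After 24 h of chemical exposure, transfected HepG2 cells carrying PPARγ-Gal4 chimera reporter constructs are lysed for RNA. Reporter transcripts are measured by RT-PCR and capillary electrophoresis with fluorescent labelling, and gain of signal is fitted versus DMSO.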

[19] = target: human Retinoid X Receptor beta (RXRb), RXRB (gene 6257) (UniProt P28702); experiment: ATG_RXRb_TRANS: Attagene TRANS-FACTORIAL HepG2 Assay for human Retinoid X Receptor beta (RXRb) (AID 2283013; active = hit-call score of the fitted dose curve at least 0.9, where 1 is the maximum)
human Retinoid X Receptor beta (RXRb), RXRB (gene 6257), sequence (P28702 whole entry, looked up, the tested form may be a part): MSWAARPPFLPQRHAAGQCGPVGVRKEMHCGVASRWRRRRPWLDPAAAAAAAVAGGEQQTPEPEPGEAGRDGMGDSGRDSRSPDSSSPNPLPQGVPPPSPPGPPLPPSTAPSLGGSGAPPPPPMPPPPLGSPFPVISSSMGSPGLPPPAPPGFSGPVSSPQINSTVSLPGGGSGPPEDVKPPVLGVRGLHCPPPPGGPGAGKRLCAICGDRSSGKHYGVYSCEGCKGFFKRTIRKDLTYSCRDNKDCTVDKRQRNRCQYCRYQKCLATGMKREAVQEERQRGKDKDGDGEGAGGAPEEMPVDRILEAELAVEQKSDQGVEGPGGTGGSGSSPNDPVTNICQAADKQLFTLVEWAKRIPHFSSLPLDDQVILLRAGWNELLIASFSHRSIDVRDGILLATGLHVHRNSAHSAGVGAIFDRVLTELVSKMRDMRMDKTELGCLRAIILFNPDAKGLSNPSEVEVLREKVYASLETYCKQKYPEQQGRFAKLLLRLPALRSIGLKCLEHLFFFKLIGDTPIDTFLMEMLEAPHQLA
Procedure, shortened: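 Read-out: reporter mRNA induction via RT-PCR plus capillary electrophoresis fluorescence, analysed as signal increase relative to DMSO. Cells were human HepG2, transiently transfected with GAL4-UAS reporter constructs and chimeric receptor-Gal4 fusions, dosed for 24 h.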

[20] = read-out: Monocyte Chemoattractant Protein-1 (MCP1), CCL2 (gene 6347); experiment: BSK_3C_MCP1: BioMAP Diversity Plus: 3C Assay for Monocyte Chemoattractant Protein-1 (MCP1) Biomarker Activity (AID 2283017); conditions: primary human endothelial cells (HUVEC); actives raise or lower the signal
Procedure, shortened: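 HUVEC, 3C system; 24 h chemical exposure; MCP-1 by ELISA; bidirectional curve fit vs DMSO baseline.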

Measured: AC50

E-selectin (Homo sapiens), sequence (P16581 whole entry, looked up): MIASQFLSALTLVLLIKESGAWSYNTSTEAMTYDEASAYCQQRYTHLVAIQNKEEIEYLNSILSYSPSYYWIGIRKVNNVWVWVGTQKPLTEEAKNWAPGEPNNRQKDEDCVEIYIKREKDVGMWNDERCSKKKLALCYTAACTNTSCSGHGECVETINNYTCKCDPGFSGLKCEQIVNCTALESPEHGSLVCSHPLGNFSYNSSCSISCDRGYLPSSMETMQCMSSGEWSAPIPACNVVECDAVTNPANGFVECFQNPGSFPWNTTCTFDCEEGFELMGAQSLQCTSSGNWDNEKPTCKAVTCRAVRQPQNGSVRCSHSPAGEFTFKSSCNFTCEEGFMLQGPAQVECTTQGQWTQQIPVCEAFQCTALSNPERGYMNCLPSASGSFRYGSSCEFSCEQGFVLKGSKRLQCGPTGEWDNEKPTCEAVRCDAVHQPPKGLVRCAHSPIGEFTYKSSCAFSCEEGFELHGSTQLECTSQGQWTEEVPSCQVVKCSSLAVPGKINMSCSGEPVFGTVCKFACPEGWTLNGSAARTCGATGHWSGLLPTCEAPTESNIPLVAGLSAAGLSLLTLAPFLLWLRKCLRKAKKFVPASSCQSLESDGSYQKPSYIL

Nc1cccc(N)c1
inactive: [1] | [2] | [3] | [4] | [5] | [6] | [7] | [8] | [9] | [10] | [11] | [12] | [13] | [14] | [15] | [16] | [17]

O=C(O)c1cccc(Oc2ccccc2)c1
active: [18] 59.8 µM
inactive: [1] | [2] | [4] | [8] | [19] | [10] | [11] | [12] | [20] | [14] | [15] | [16] | [17]

CCN(C(=O)c1cc(C)cc(OC[C@H](C)Nc2ccncc2)c1)C(C)C
active: [5] 7.38 µM
inactive: [1] | [2] | [3] | [4] | [18] | [6] | [7] | [9] | [11] | [12] | [14] | [15] | [16]

CC[C@H]1CC[C@H](NCc2cc3c(cc2OC)[C@H]2C[C@H]2C(=O)N3C)[C@H](c2ccccc2)N1
active: [4] 28.6 µM | [5] 3.94 µM
inactive: [1] | [2] | [18] | [6] | [8] | [9] | [19] | [11] | [12] | [13] | [14] | [15] | [16] | [17]

COCCOCCOCCOC
inactive: [1] | [2] | [3] | [4] | [18] | [5] | [6] | [9] | [19] | [10] | [11] | [12] | [13] | [14] | [15] | [16]

CC(=O)c1ccc2c(c1)[C@H](NC(=O)c1ccc(F)cc1)[C@@H](O)C(C)(C)O2
inactive: [1] | [2] | [4] | [18] | [6] | [7] | [8] | [11] | [12] | [20] | [13] | [14] | [15] | [16]
active: [5] 12.7 µM

O=C(O)CCN(C1(C(=O)NO)CCCC1)S(=O)(=O)c1ccc(Oc2ccc(F)cc2)cc1
inactive: [1] | [2] | [4] | [18] | [5] | [6] | [7] | [9] | [19] | [10] | [11] | [12] | [20] | [14] | [15] | [16] | [17]

Reference: PubChem BioAssay (EPA / NIEHS)
